Screen size: about 5,500 compounds; about 2,000 (36%) were called active. Another 18% or so got no clear call; they are omitted. No stated cut-off is given here; in the data, active means normalized growth mostly below about 0.91 (no sharp cut-off); inconclusive means no clear call, values can overlap the other calls; inactive means mostly above about 0.92. The list shows a part of the results.
Assay: chemical genetic growth profiling, strain panel (AID 1159580);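 further: tested at 20 µM; growth read once vehicle control cultures reached saturation at 30 °C; 1 = growth at the plate median or of vehicle wells; lower values mean less growth of the strain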
Settings: growth OD

Measured: normalized growth

COc1ccc([C@@H]2CC(=O)c3c(O)cc(O)cc3O2)cc1O
inactive: S. cerevisiae deletion strains, locus YJR043C, strain POL32, hits give low values 0.966 | S. cerevisiae deletion strains, locus YJR066W, strain TOR1, hits give low values 0.95 | S. cerevisiae deletion strains, locus YJR075W, strain HOC1, hits give low values 1.03 | S. cerevisiae deletion strains, locus YKL009W, strain mrt4, hits give low values 1.01 | S. cerevisiae deletion strains, locus YKL068W, hits give low values 0.998 | S. cerevisiae deletion strains, locus YKL085W, strain MDH1 (second series), hits give low values 0.99 | S. cerevisiae deletion strains, locus YKL085W, strain MDH1, hits give low values 0.99 | S. cerevisiae deletion strains, locus YKL160W, strain elf1, hits give low values 0.954 | S. cerevisiae deletion strains, locus YKR001C, strain vps1, hits give low values 1 | S. cerevisiae deletion strains, locus YKR026C, strain gcn3, hits give low values 0.982 | S. cerevisiae deletion strains, locus YKR091W, strain srl3, hits give low values 0.973 | S. cerevisiae deletion strains, locus YLL001W, strain dnm1, hits give low values 0.947 | S. cerevisiae deletion strains, locus YLL026W, hits give low values 0.993 | S. cerevisiae deletion strains, locus YLL041C, strain sdh2, hits give low values 0.982 | S. cerevisiae deletion strains, locus YLR027C, strain aat2, hits give low values 1 | S. cerevisiae deletion strains, locus YLR039C, strain RIC1, hits give low values 1.06 | S. cerevisiae deletion strains, locus YLR058C, strain SHM2, hits give low values 1.01 | S. cerevisiae deletion strains, locus YLR102C, strain apc9, hits give low values 1.01 | S. cerevisiae deletion strains, locus YLR113W, strain HOG1, hits give low values 1.02 | S. cerevisiae deletion strains, locus YLR221C, strain rsa3, hits give low values 0.959 | S. cerevisiae deletion strains, locus YLR258W, strain gsy2, hits give low values 0.977 | S. cerevisiae deletion strains, locus YLR262C, strain YPT6 (second series), hits give low values 0.972 | S. cerevisiae deletion strains, locus YLR262C, strain YPT6, hits give low values 1.03 | S. cerevisiae deletion strains, locus YLR268W, strain sec22, hits give low values 1.06 | S. cerevisiae deletion strains, locus YLR320W, strain mms22, hits give low values 0.93 | S. cerevisiae deletion strains, locus YLR330W, strain CHS5, hits give low values 1.01 | S. cerevisiae deletion strains, locus YLR342W, strain FKS1 (second series), hits give low values 0.979 | S. cerevisiae deletion strains, locus YLR342W, strain FKS1, hits give low values 0.976 | S. cerevisiae deletion strains, locus YLR357W, strain rsc2, hits give low values 0.953 | S. cerevisiae deletion strains, locus YLR370C, strain arc18, hits give low values 0.97 | S. cerevisiae deletion strains, locus YLR371W, strain rom2, hits give low values 1.01 | S. cerevisiae deletion strains, locus YLR384C, strain iki3, hits give low values 0.972 | S. cerevisiae deletion strains, locus YLR418C, strain cdc73, hits give low values 0.937 | S. cerevisiae deletion strains, locus YML016C, strain PPZ1, hits give low values 1 | S. cerevisiae deletion strains, locus YML032C, strain rad52, hits give low values 0.991 | S. cerevisiae deletion strains, locus YML120C, strain ndi1, hits give low values 0.974 | S. cerevisiae deletion strains, locus YML124C, strain tub3, hits give low values 1.01 | S. cerevisiae deletion strains, locus YMR058W, strain fet3, hits give low values 0.969 | S. cerevisiae deletion strains, locus YMR078C, strain ctf18, hits give low values 1.01 | S. cerevisiae deletion strains, locus YMR125W, strain sto1, hits give low values 0.96 | S. cerevisiae deletion strains, locus YMR129W, hits give low values 0.988 | S. cerevisiae deletion strains, locus YMR205C, strain PFK2, hits give low values 0.952 | S. cerevisiae deletion strains, locus YMR223W, strain ubp8, hits give low values 0.978 | S. cerevisiae deletion strains, locus YMR231W, strain pep5, hits give low values 0.98 | S. cerevisiae deletion strains, locus YMR263W, strain SAP30, hits give low values 1.03 | S. cerevisiae deletion strains, locus YMR307W, strain GAS1, hits give low values 0.952 | S. cerevisiae deletion strains, locus YNL067W, strain RPL9B, hits give low values 1.03 | S. cerevisiae deletion strains, locus YNL071W, strain lat1, hits give low values 0.979 | S. cerevisiae deletion strains, locus YNL183C, strain NPR1, hits give low values 0.944 | S. cerevisiae deletion strains, locus YNL209W, strain ssb2, hits give low values 0.986 | S. cerevisiae deletion strains, locus YNL233W, strain BNI4, hits give low values 1 | S. cerevisiae deletion strains, locus YNL248C, strain rpa49, hits give low values 0.97 | S. cerevisiae deletion strains, locus YNL250W, strain rad50, hits give low values 1.02 | S. cerevisiae deletion strains, locus YNL271C, strain bni1, hits give low values 1.01 | S. cerevisiae deletion strains, locus YNL298W, strain CLA4, hits give low values 1.02 | S. cerevisiae deletion strains, locus YNL307C, strain MCK1, hits give low values 1.01 | S. cerevisiae deletion strains, locus YNL322C, strain KRE1 (second series), hits give low values 0.987 | S. cerevisiae deletion strains, locus YNR049C, strain mso1, hits give low values 0.973 | S. cerevisiae deletion strains, locus YNR052C, strain pop2, hits give low values 1.02 | S. cerevisiae deletion strains, locus YOL012C, strain htz1 1.12 | S. cerevisiae deletion strains, locus YOL147C, strain pex11, hits give low values 0.998 | S. cerevisiae deletion strains, locus YOR001W, strain rrp6, hits give low values 0.988 | S. cerevisiae deletion strains, locus YOR061W, strain CKA2, hits give low values 1 | S. cerevisiae deletion strains, locus YOR069W, strain VPS5, hits give low values 1 | S. cerevisiae deletion strains, locus YOR070C, strain gyp1, hits give low values 0.975 | S. cerevisiae deletion strains, locus YOR080W, strain dia2, hits give low values 0.979 | S. cerevisiae deletion strains, locus YOR083W, strain WHI5, hits give low values 0.934 | S. cerevisiae deletion strains, locus YOR106W, strain vam3, hits give low values 0.946 | S. cerevisiae deletion strains, locus YOR136W, strain idh2, hits give low values 1.01 | S. cerevisiae deletion strains, locus YOR144C, strain elg1, hits give low values 0.999 | S. cerevisiae deletion strains, locus YOR184W, strain ser1, hits give low values 0.986 | S. cerevisiae deletion strains, locus YOR231W, strain MKK1, hits give low values 1.02 | S. cerevisiae deletion strains, locus YOR265W, strain rbl2, hits give low values 0.983 | S. cerevisiae deletion strains, locus YOR270C, strain vph1, hits give low values 0.933 | S. cerevisiae deletion strains, locus YOR290C, strain snf2, hits give low values 0.924 | S. cerevisiae deletion strains, locus YOR316C, strain cot1, hits give low values 1 | S. cerevisiae deletion strains, locus YPL051W, strain arl3, hits give low values 0.967 | S. cerevisiae deletion strains, locus YPL055C, strain LGE1, hits give low values 1.02 | S. cerevisiae deletion strains, locus YPL078C, strain atp4, hits give low values 0.952 | S. cerevisiae deletion strains, locus YPL106C, strain sse1, hits give low values 0.965 | S. cerevisiae deletion strains, locus YPL240C, strain hsp82, hits give low values 0.997 | S. cerevisiae deletion strains, locus YPL256C, strain CLN2, hits give low values 1.03 | S. cerevisiae deletion strains, locus YPR119W, strain clb2, hits give low values 1.01 | S. cerevisiae deletion strains, locus YPR141C, strain kar3, hits give low values 1.01 | S. cerevisiae deletion strains, locus YPR163C, strain tif3, hits give low values 1.01 | S. cerevisiae deletion strains, locus YPR167C, strain met16, hits give low values 1 | S. cerevisiae deletion strains, strain wtn01, hits give low values 1.03 | S. cerevisiae strains, strain wild type, hits give low values 1.01

Reference: PubChem BioAssay AID1159580 (chemical genetic matrix, 2015)
